# From the supplement of paper PMC6555819
# Assays:
# Assay in all cases: PBM binding z-score (relative to random genomic background probes); higher = stronger binding; sequences stand for … in GC…GCGATTGACAGCGTAGAATGAAGG
# [1] = test system: PPARg:RXRa DBDmut IVT, anti-RXR (DBD mutation: RXRa K156A/R161A, NR concentration 270 nM, RXRa partner concentration 90 nM)
# Summary of the method: (§1)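 On custom Agilent 4×180K arrays, double-stranded probes with 34-nt variable regions carried direct-repeat seeds, single-nucleotide variants, half-site ablations or random human genomic background. Ligand-free nuclear receptor dimers were applied for 1 h, and binding was read with antibodies against each partner (one per run). Binding z-scores come from regression-normalized fluorescence, with the random background probes as reference.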
# [2] = test system: PPARg:RXRa IVT, anti-PPARg (NR concentration 270 nM, RXRa partner concentration 90 nM)
# Summary of the method: as §1
# [3] = test system: PPARg DBDmut:RXRa IVT, anti-PPARg (DBD mutation: PPARg1 K132A/R137A, NR concentration 270 nM, RXRa partner concentration 90 nM)
# Summary of the method: as §1
# [4] = test system: PPARg DBDmut IVT, anti-PPARg (DBD mutation: PPARg1 K132A/R137A, NR concentration 270 nM)
# Summary of the method: as §1
# [5] = test system: PPARg homodimer (NR concentration 180 nM)
# Summary of the method: as §1
# [6] = test system: PXR:RXRa (NR concentration 270 nM, RXRa partner concentration 90 nM)
# Summary of the method: as §1
# [7] = test system: PXR homodimer (NR concentration 270 nM)
# Summary of the method: as §1
# [8] = test system: RARa:RXR (NR concentration 270 nM, RXRa partner concentration 90 nM)
# Summary of the method: as §1
# [9] = test system: RARa homodimer (NR concentration 270 nM)
# Summary of the method: as §1
# [10] = test system: RARb:RXRa (NR concentration 270 nM, RXRa partner concentration 90 nM)
# Summary of the method: as §1
# [11] = test system: RARb homodimer (NR concentration 270 nM)
# Summary of the method: as §1
# [12] = test system: RARg:RXRa (NR concentration 270 nM, RXRa partner concentration 90 nM)
# Summary of the method: as §1
# [13] = test system: RARg homodimer (NR concentration 270 nM)
# Summary of the method: as §1
# [14] = test system: RXRa DBDmut IVT, anti-RXR (DBD mutation: RXRa K156A/R161A, NR concentration 90 nM)
# Summary of the method: as §1
# [15] = test system: RXRa homodimer (NR concentration 180 nM)
# Summary of the method: as §1
# [16] = test system: THRa:RXRa (NR concentration 90 nM, RXRa partner concentration 90 nM)
# Summary of the method: as §1
# [17] = test system: THRa homodimer (NR concentration 90 nM)
# Summary of the method: as §1
# [18] = test system: VDR homodimer (NR concentration 270 nM)
# Summary of the method: as §1
# [19] = test system: VDR:RXRa (NR concentration 270 nM, RXRa partner concentration 90 nM)
# Summary of the method: as §1
Sequence,PBM binding z-score [1],PBM binding z-score [2],PBM binding z-score [3],PBM binding z-score [4],PBM binding z-score [5],PBM binding z-score [6],PBM binding z-score [7],PBM binding z-score [8],PBM binding z-score [9],PBM binding z-score [10],PBM binding z-score [11],PBM binding z-score [12],PBM binding z-score [13],PBM binding z-score [14],PBM binding z-score [15],PBM binding z-score [16],PBM binding z-score [17],PBM binding z-score [18],PBM binding z-score [19]
CGTCCAAGGTCAGAGAGGTCAGTGTATGCCGAGT,2.75,3.39,-0.0469,0.446,3.62,5.92,12.1,5.19,1.5,5.16,5.2,6.1,6.77,3.28,5.29,4.14,3,5.78,–
CCTTACGGGTCTCTCCAGGTTATAGCATCGGAGT,0.165,0.161,-0.412,-0.96,0.354,0.294,-0.138,0.923,0.0233,0.15,0.324,0.139,0.231,-0.347,0.0573,3.09,0.346,0.105,–
TCAGATAGGTAAAGGTGAAAGTCGAACGATATGA,2.81,2.22,0.559,0.38,1.31,0.975,0.0879,1.75,0.371,2.16,1.76,1.57,1.27,0.734,2.33,1.33,-0.218,-0.344,–
CAAACTAGGTCAAAGGTCAAGGTCGAGCCAACCA,9.03,9.29,6.79,5.8,7.67,7.26,1.52,8.89,3.88,5.76,5.8,8.92,7.7,3.18,9.96,4.92,2.98,3.42,–
ATCGAAAGGTCGAAGGTGAGTACACCCACCCGAA,0.019,2.74,1.5,0.329,1.98,3.49,0.469,4.08,1.18,3.9,2.79,4.39,4.08,1.13,4.96,2.54,-0.0194,2.07,–
CAAAGTAGGTCAAGGTCAAAGTCGGTTTGTGCCA,8.64,9.04,5.79,3.56,4.77,5.48,2.55,5.94,2.15,5.07,5.16,6.15,6.56,3.29,6,4.22,3.66,4.44,–
CCTACTGGGCGATTCAGAGGTCATTGATCATATG,1.07,1.23,-1.35,-0.572,1.38,4.37,1.7,4.25,0.31,2.53,3.62,3.12,2.1,0.873,3.28,2.83,0.887,2.83,–
TCTCGGAGGACACGAAAAGTCAGAGCTCGACATC,1.7,0.139,-0.679,-0.502,0.0166,-0.0938,-0.142,0.141,-0.037,1.72,0.803,0.704,1.37,1.08,0.187,1.27,0.205,-0.252,–
CCTTACGGGTCACTGACAGCTTATAGCATTTGGA,3.83,3.59,0.471,0.264,2.05,2.79,-0.111,3.44,1.14,3.84,2.97,4.67,4.43,2.04,4.76,2.32,0.275,0.89,–
ACCAGCAGGCCAAGGGTCACTCAAGATTAGTCCG,-0.293,2.57,-0.621,-0.244,2.32,2.95,-0.192,3.93,0.0192,3.37,3.61,4.08,3.49,0.237,4.04,2.63,0.148,1.1,–
TCTAGTTGGTCAAAGGCCACACACTCGAAATGCG,2.18,3.17,0.393,0.329,1.01,0.772,0.0843,1.28,0.063,1.95,1.9,1.77,1.42,0.875,1.71,0.626,0.029,-0.00157,–
CCTAGTGGGTCAGGAGGTCACACACCGGATATGA,5.23,7.22,0.727,0.445,3.37,4.62,0.774,5.66,1.06,4.42,4.61,6.26,5.86,-0.339,6.15,3.73,2.04,2.09,–
GCATACGGGTCAAAGGTTATAGCATGAATAGAAT,4.64,6.5,1.34,2.31,3.95,6.29,0.519,8.51,0.512,4.49,3.26,6.95,4.87,2.46,9.53,3.81,-0.445,1.56,–
CGAACTAGGTAAAGGACAGTGAATCTCCGCACGC,5.6,4.4,0.46,-0.605,0.363,-0.407,-0.167,-0.453,-0.188,1.21,0.899,0.243,0.583,0.0169,0.286,–,-0.0591,-0.21,–
TAGCCTAGGTCAAGCGGGCCAGTATAGTGTCGGC,2.36,2.99,-0.422,-0.858,0.96,1.38,-0.618,2.42,-0.521,4.04,3.29,4.34,5.14,0.428,–,2.9,0.702,-0.353,2.6
CCTTACGGGTCACTCAAGGTTATAGCATCGGAGT,2.86,3.83,1.98,1.29,3.87,6.13,1.3,4.95,0.631,4.07,3.55,4.9,4.38,2.01,5.23,–,1.01,1.75,–
CCCACTGGGGCAAAGGTTACCATACTCAGTACGA,5.25,7.1,0.141,-0.557,1.73,2.41,-0.111,3.81,0.0182,2.37,2.15,3.57,1.81,-0.648,3.57,1.8,-0.0576,0.129,–
ACTAGTTGGTCACCTGAGGTCACACACAATTCGG,2.55,3.78,1.79,1.35,4.91,6.25,3.12,5.48,2.94,3.91,4.6,4.66,4.96,1.53,–,5.34,5.66,5.13,5.23
CCTACTGGGCCATTCAGAGGTTATTGATCATATG,4.41,3.71,0.418,0.252,0.658,0.724,0.159,0.877,0.171,0.712,1.19,1.1,0.495,0.368,–,0.915,0.14,0.749,0.462
CTTAGTTGGTCAGGAGGTCACACACCGGATATGA,3.35,4.3,1.44,1.09,3.81,4.37,1.79,4.74,3.28,3.83,4.33,5.21,4.53,1.06,4.99,3.67,2.65,2.74,–
ACTAGTTGGTCAGCTGGGGTCACACACAATTCGG,1.23,2.46,0.596,-0.0449,2.5,5.82,1.23,6.17,0.784,3.33,4.07,4.45,3.92,1.28,5.58,4.71,3.54,3.33,–
CAAACTAGGTCACAGAGGACAAAGTCCGTGCGTA,8.78,9.01,7.7,3.32,4.15,3.52,2.3,3.22,1.21,4.54,3.93,4.96,6.01,2.36,–,3.89,1.94,3.57,6.52
CCCGCTAGGTCATGGTCAGCTAATCTACAGTATG,3.87,3.52,-0.299,-0.741,1.77,1.49,-0.038,2.33,0.196,3.83,3.38,4,4.55,1.57,3.06,3.21,1.91,0.379,–
CCTAGTTGGTCAGGGGGTCACACACCGGATATGA,1.2,4.57,2.8,4.19,3.05,5.01,1.49,5.48,1.61,3.74,4.05,5.83,4.22,0.886,6.18,3.88,2.28,3.16,–
CGTCAAAGTTCACCTAAGGTAACGTAAAGCACGC,0.554,2.63,0.556,0.77,3.35,5.29,3.14,4.17,0.893,5.21,4.45,5.95,6.36,4.67,5.09,–,3.11,4.19,–
TAGCCTAGGTCATTCAGGCGCCAGTATAGAAAGC,1.59,2.61,0.787,-0.107,1.85,1.68,-0.342,2.44,-0.00217,3.56,2.25,3.97,4.09,1.78,–,2.7,0.451,1.3,2.53
CCTACTGGGCCACGTAAGGTCATTGATTCAGTGA,5.56,5.43,0.00703,-0.733,1.14,4.38,1.49,3.25,0.62,3.02,3.87,3.33,3.01,0.502,3.33,–,4.46,2.84,3.69
TAGCCTAGGTTATGCGGGCCAGTATAGTGTCGGC,0.00744,0.945,-0.658,-0.513,-0.501,-0.511,-0.854,-0.208,-1.25,0.558,0.219,-0.108,0.272,-0.93,0.14,–,-0.669,-0.934,–
CCTACTGGGCCATTCAGAGGTCATCGATCATATG,4.55,4.6,1.41,-0.27,5.67,5.11,2.18,5.25,1.9,3.29,4.27,4.89,3.64,0.733,4.44,3.34,1.72,3.03,–
